Assay outcomes from PubChem.
hcDAF12 agonist – activates DAF-12 receptor from parasite H. contortus; HEK293 hcDAF-12 lit1-tk-luc reporter, luminescence; 0% DMSO, 100% Δ7-dafachronic acid; activation, % at 6.8 µM; actives 1.4% (n = 370,000); AID 652067;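 active = activation above the mean of all tested compounds plus 3 SD, cut at about 5.5% in these data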;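 note: 100% = response to 3 µM Δ7-dafachronic acid high control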
hgDAF12 agonist – activates the H. glycines DAF-12 receptor ligand-binding domain; HEK293 GAL4-hgDAF12 UAS-luciferase reporter, agonist luminescence; normalized to butyrate control; activation, % at 6.8 µM; actives 1.8% (n = 370,000);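 active = activation above a cutoff set at the mean of all screened compounds plus 3 SD, cut at about 10% in these data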;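 note: 0% = DMSO wells and 100% = sodium butyrate wells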
DAX1 inh-1 – inhibitors of DAX1 repression of SF-1 activated StAR promoter; HEK293T StAR-luciferase reporter, SF-1/DAX-1 repression relief; inhibition, % at 6.8 µM; actives 1.1% (n = 370,000); AID 652010;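 active = inhibition above the mean over all tested compounds plus 3 SD, cut at about 3.6% in these data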;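 note: 0% = DAX-1 cells with DMSO and 100% = cells lacking DAX-1 with DMSO; higher inhibition means more luminescence from relief of DAX-1 repression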
GAA850 FXN act – activators of GAA850 frataxin (FXN) promoter | actives 0.56% (n = 360,000) | HEK293 lucGAA850 FXN promoter luciferase reporter, 24 h; percent of 10 µM SAHA response | activation, % at 6 µM;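 active = activation above the average of all compounds screened plus 3 SD, cutoff fixed separately per campaign, cut at about 7.5% in these data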;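 note: 0% = DMSO wells and 100% = 10 µM SAHA wells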
DAX1 inh-2 – inhibits human nuclear receptor DAX1; inhibition, % at 6.75 µM; P51843; actives 0.99% (n = 340,000); AID 504766; HEK293 Gal4-DAX1 luciferase reporter, luminescence;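 active = inhibition above the mean over all tested compounds plus 3 SD, cut at about 4.2% in these data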;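 note: 0% = DAX1-transfected cells with DMSO and 100% = empty-vector control cells with DMSO; inhibition shows as a rise in luminescence from relieved DAX1 repression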
Target sequence (P51843 207-470 limits assumed): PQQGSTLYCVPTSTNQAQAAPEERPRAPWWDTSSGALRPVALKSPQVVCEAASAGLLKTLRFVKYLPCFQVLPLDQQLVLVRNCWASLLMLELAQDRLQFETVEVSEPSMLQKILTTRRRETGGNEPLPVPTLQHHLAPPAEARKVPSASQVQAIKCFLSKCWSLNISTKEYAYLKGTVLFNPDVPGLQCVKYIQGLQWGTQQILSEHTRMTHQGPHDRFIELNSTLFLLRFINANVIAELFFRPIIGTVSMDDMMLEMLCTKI
ssDAF-12 act – S. stercoralis DAF-12 activation, primary screen. HEK293 ssDAF-12/GRIP1 lit1-tk-luc reporter, luminescence; % of 3 µM dafachronic acid response. activation, % at 6.8 µM. actives 1% (n = 370,000). AID 652126;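 active = activation above the mean over all tested compounds plus 3 SD, cut at about 0.9% in these data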;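 note: 0% = DMSO-only wells and 100% = 3 µM delta7-dafachronic acid wells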
* marks the source's active call; other numbers are inactive results; x = no result given. Hits are enriched below; roughly 4.5% of the tested compounds scored in any of these assays.

SMILES | hcDAF12 agonist | hgDAF12 agonist | DAX1 inh-1 | GAA850 FXN act | DAX1 inh-2 | ssDAF-12 act
O=C(c1c(F)cccc1F)N1CCC(Oc2cccnc2)CC1 | -3 | -2 | 0 | x | x | -2
Cc1ccc(CNS(=O)(=O)c2cc3c(cc2C)N(C)CCO3)cc1 | 3 | 1 | -1 | 0 | 1 | -1
COC(=O)[C@]12C[C@H](CC(=O)NCCC(C)C)C(=O)N(Cc3ccco3)C1=C[C@H](C1CCCC1)O[C@@H]2C | -2 | 0 | 0 | x | x | -1
O=C(c1cnn2c(C(F)F)cc(-c3ccccc3)nc12)N1CCSCC1 | 0 | 4 | 0 | 1 | 4.6* | -1
CN(C)S(=O)(=O)c1cccc(-c2cn3cc(Cl)ccc3n2)c1 | x | x | x | 4 | 0 | x
CCCc1ccc(-c2cc(C(=O)NN3CCOCC3)c3ccccc3n2)cc1 | 1 | 3 | 0 | 8.3* | 0 | -1
COc1ccc(NC(=O)c2cc(CC(C)C)on2)cc1OC | 0 | 7 | 1 | -1 | 1 | 0
O=C(COC(=O)c1ccccc1O)Nc1cccnc1Cl | 0 | -1 | -1 | 3 | 0 | -2
COc1ccc(O)c(C(=O)CC(=O)c2ccc(F)cc2)c1 | 8.1* | 15* | 1 | -1 | -4 | 1.0*
O=C(O)/C=C/C(=O)Nc1ccc(-c2ccccc2)cc1 | 0 | 11* | 1 | 2 | -3 | -1
COc1ccc(OCc2cc(C(=O)N(C)Cc3cc(C)no3)no2)c(Cl)c1 | 3 | 12* | 1 | 3 | 4 | 0
O=C(CCc1nc2ccccc2c(=O)[nH]1)NCc1ccccn1 | -1 | 3 | 0 | 3 | 1 | -1
O=C(COc1ccc(Br)cc1)Nc1ccccc1N1CCCC1 | 1 | 2 | 0 | -1 | 2 | 1.4*
COC(=O)C(Cc1ccc(O)cc1)NC(=O)c1ccccc1 (stereo unspecified) | 0 | 2 | -1 | 0 | 2 | -1
C=CCn1c(SCC(=O)c2c(N)n(CCC)c(=O)n(C)c2=O)nnc1-c1ccncc1 | 2 | -1 | 0 | 0 | 0 | -1
C[C@@H]1COc2cc(F)ccc2S(=O)(=O)N1C | 0 | -2 | 0 | x | x | 0
COC(=O)c1ccc2nc(-c3ccccc3)c(Cc3ccc(C)cc3)n2c1 | 5 | 6 | 2 | x | x | 0.9*
C(=C\c1ccccc1)/C=N/N1CCN(c2ccccn2)CC1 | 3 | 11* | 1 | 0 | 1 | 0
CC(C)Cc1cc(C(=O)Nc2ccc(Br)cc2)no1 | 2 | 4 | 2 | 6 | 2 | 0
O=C(NCCNCc1cccc(Cl)c1)c1ccco1 | 0 | 1 | 2 | 2 | 0 | 1.1*
CCNC(=S)N/N=C/c1cc(C)n(-c2ccc(Cl)cc2)c1C | 2 | 11* | 1 | 5 | 0 | -1
Fc1ccc(-c2nc3c4ccccc4ccn3c2CC2CCCCC2)cc1 | 6.4* | 4 | 2 | x | x | 1.6*
OCCC1CN(CC#Cc2ccccc2)CCN1Cc1ccccc1F (stereo unspecified) | 3 | 0 | 0 | 2 | 0 | 1.6*
CN(C)c1ccc(N=Nc2ccc(S(N)(=O)=O)cc2)cc1 | 4 | 11* | 2 | 6 | 3 | 0
OC(c1ccccc1)(c1ccccc1)c1cnc2ccccn12 | -2 | -2 | x | x | x | -1
Cc1cc(C)c2c(N)c(C(=O)c3ccccc3)sc2n1 | -2 | 2 | -1 | 2 | x | -2
Cc1ccc2nc3c(c(N)c2c1)CCN3C | 6.2* | 7 | 0 | 2 | 4 | 0
CCc1c(C)nc2cc(-c3cccc(Br)c3)[nH]n2c1=O | 6.4* | 7 | 1 | 5 | 2 | 1.0*
CC(C)N(c1nnc(N)s1)C(C)C | 3 | 0 | -1 | 0 | 5.0* | 0
